Source: PubChem BioAssay (several laboratories)
E coli growth-1 – E. coli V3065 growth inhibition, primary screen, counter-screen for AddAB inhibitor project, absorbance, OD600; 0.27% of 330,000 active; inhibition, % at 11.9 µM; AID 449728, 2010; 18 h;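 active = inhibition above the campaign's mean inhibition across all tested compounds plus 3 SD, cut at about 9.9% in these data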;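 also: uninfected addAB+ strain grown without phage in ampicillin broth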
phage Ecoli inh – growth loss of phage-infected E. coli, primary screen, RecBCD inhibitor project, absorbance, with phage, HTS; inhibition, % at 11.9 µM; 0.26% of 360,000 active; in the data active = inhibition above about 11%
Tat transport – E. coli Tat export inhibitors, primary screen, MC4100, TorA-mCherry reporter, fluorescence, single point. 0.036% of 340,000 active. inhibition, % at 10 µM;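 active = mean replicate inhibition at least 50% and at least half of replicates individually reaching 50%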;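 also: exported cargo escapes ClpAP degradation while cytoplasmic cargo is degraded and loses fluorescence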
E coli growth-2 – E. coli growth inhibition, primary screen, OD600; 0.21% of 330,000 active; OD600 absorbance (concentration not given with the values); Escherichia coli growth, 23 h; stronger effect = lower value;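 active = OD600 absorbance below the run mean of sample wells minus 3.6 SD, in any replicate, cut at about 0.56 in these data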
AddAB inh – growth inhibition of E. coli expressing H. pylori AddAB, primary screen, AddAB inhibitor project, absorbance; inhibition, % at 11.9 µM; 0.29% of 330,000 active; AID 435030, 2010; in the data active = inhibition above about 12%
AddAB conf – growth loss of phage-infected E. coli expressing H. pylori AddAB, confirmation, AddAB inhibitor project, absorbance, E. coli V3065, T4 phage, triplicate. 64% of 880 active. OD; T4 phage with gene 2 nonsense mutations. inhibition, % at 11.9 µM. shares compounds with AddAB inh;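 active = mean inhibition above a set limit taken from the earlier primary screen, cut at about 13% in these data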;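 also: higher means less bacterial growth since AddAB block lets phage replicate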
RecBCD counter – growth loss of RecBCD+ E. coli with mutant T4 phage, counter-screen for AddAB inhibitor project, absorbance, V66 E. coli; shares compounds with AddAB inh; OD growth; inhibition, % at 11.9 µM; 73% of 880 active;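 active = mean inhibition above the mean of solvent-only control wells plus 3 SD, cut at about 4% in these data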;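 also: optical density read after an 18 h incubation at 37 °C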
bact viab count – bacterial viability inhibition counter-screen, confirmation, counter-screen for AddAB inhibitor project, absorbance. shares compounds with AddAB inh. absorbance (AddAB counterscreen). inhibition, % at 11.9 µM. 35% of 880 active; in the data active = inhibition above about 25%
Hits are given with their value; . = inactive; / = not tested or not shown. Rows were chosen to be rich in hits. Some 0.51% of all compounds tested hit in one or more screens of this group.

SMILES	E coli growth-1	phage Ecoli inh	Tat transport	E coli growth-2	AddAB inh	AddAB conf	RecBCD counter	bact viab count
NC(=O)C1=CC(c2ccccc2)CC(OCc2ccc(CO)cc2)O1 (centres undefined)	/	/	/	.	/	/	/	/
CCCCCCC(=O)N1CCN(c2cc3c(cc2F)c(=O)c(C(=O)O)cn3CC)CC1	.	.	.	/	.	/	/	/
Cc1ccc(Cl)cc1N1CCN(C(=O)C(=O)N2CCCCC2)CC1	.	.	.	.	.	/	/	/
CC(=NO)c1no[n+]([O-])c1C(C)=NO	/	/	/	.	/	/	/	/
CC(=O)Nc1ccc(C(=O)OCC(=O)Nc2c(F)cccc2F)cc1	74	.	.	.	90	.	.	.
CN(C)C(=O)c1cc(C(=O)c2ccc(Cl)cc2Cl)c[nH]1	.	.	.	.	.	/	/	/
O=c1[nH]c(/C(=N\O)c2ccccc2)no1	18	.	.	/	16	25	4.3	.
CC(=NNC(=O)Nc1ccccc1)c1ccc2ccccc2c1	/	/	/	.	/	/	/	/
COc1ccc(-c2nc(C(N)=O)c3[nH]c(=O)n(-c4ccccc4OC)c3n2)c(OC)c1	18	.	.	.	43	.	.	.
O=C(CCN1C(=O)/C(=C\c2ccccc2)SC1=S)NNC(=O)c1ccccc1O	.	.	.	.	16	.	5.0	.
CCCCC1CNC(=S)N1CCCc1cc(OC)c(OC)c(OC)c1 (centres undefined)	/	/	/	.	/	/	/	/
O=C(Cn1ccc(C(F)(F)F)n1)Nc1cccc(S(=O)(=O)N2CCCCC2)c1	24	.	.	.	35	.	.	.
NC(=NOC(=O)c1cc(-c2ccccc2)nc2ccccc12)c1ccccn1	/	/	/	.	/	/	/	/
O=C(Nc1ccc2oc(-c3ccccc3)nc2c1)c1cc(-n2cnnc2)ccc1Cl	65	.	.	.	95	.	.	.
CCOC(=O)CC1C(C(=O)OCC)ON2OC(C(=O)OC)C(C(=O)OCC)C12 (centres undefined)	21	.	.	.	46	.	.	.
Cc1noc(NS(=O)(=O)c2ccc(N/C=C/C(=O)c3cccnc3)cc2)c1C	.	.	.	.	13.2	.	.	.
CC(C)Cc1ccc(C(=NO)C(=O)O)s1	/	/	/	.	/	/	/	/
COc1ccc2c(c1)[n+](=O)c(C(C)=O)c(C)n2[O-]	.	.	.	.	.	/	/	/
Oc1c(C(c2ccccn2)N2CCCCC2)cc(Cl)c2cccnc12 (centres undefined)	.	.	.	.	.	/	/	/
O=C(COC(=O)c1ccccc1NC(=O)c1ccco1)NCC1CCCCC1	98	.	.	.	97	.	.	.
CCc1ccc(C(=O)/C=C/Nc2ccc(S(=O)(=O)Nc3onc(C)c3C)cc2)cc1	.	.	.	.	14.2	.	.	.
COc1ccc(NC(=O)COc2ccc(C)nc2[N+](=O)[O-])cc1S(N)(=O)=O	12	.	.	.	15	46	7.8	29
COC(=O)[C@@]1(Cc2ccc(F)cc2)C2c3cc(C(=O)N(C)C)n(Cc4ccc(OC(F)(F)F)cc4)c3CC2CN1C(=O)c1ccccc1 (some centres undefined)	/	/	/	.	/	/	/	/
O=C(N/N=C\c1cccc(Cl)c1)c1ccc(Cn2cc(Br)c([N+](=O)[O-])n2)o1	25.6	.	.	/	28.7	28.6	4.2	.
CCOC(=O)c1cn(CC)c2cc(N3CCCCC3)c(F)cc2c1=O	.	.	.	.	.	/	/	/
COc1cccc2cccc(C=Nn3cnnc3)c12	/	/	/	.	/	/	/	/
CCc1ccc(C(C)NC(=S)NC2CCCCC2)cc1 (centres undefined)	/	/	.	.	/	/	/	/
CCN(C(=O)C1CCCN(c2nc(-c3ccc(OC)cc3)no2)C1)c1ccccc1F (centres undefined)	.	.	.	.	22	.	.	.
Cc1ccc(C(C)C)c(OCc2ccc(C(=O)NN=Cc3ccc(O)cc3O)cc2)c1	/	/	/	.	/	/	/	/
CCn1cc(C(=O)NN)c(=O)c2cc(F)c(N3CCN(C)CC3)cc21	15.8	.	.	.	17.9	47.3	.	29.1
